The source of these data is PubChem BioAssay (Tox21).

SMILES strings stand for the structures. Inconclusive results are not listed. Entries that show only a call come without a potency. A number with no mark means an inactive call. Calls of active or inactive are those of the source. Calls follow the shape of the dose curve; as a rule, active = well fitted inhibition curve with a large enough effect in the repeat runs; inconclusive = weak or mixed curves; inactive = no such curve, though single readings can be large or run the other way.
Potency is read from the fitted curve at half-maximal effect.

For this assay, the target named is Cytochrome P450 2D6 (Homo sapiens) (UniProt P10635). Nature of the assay: Cytochrome P450 Family 2 Subfamily D Member 6 (CYP2D6) small molecule antagonists: luciferase reporter qHTS assay (AID 1671196). Also: nearly all actives have a fitted effect of over 50% in size. Particulars: P450-Glo CYP2D6 enzyme assay, luciferin luminescence, 1 h; series mostly up to 115 µM. The text has this: U.S. Tox21 Program National Center for Advancing Translational Sciences [NCATS] U.S. Environmental Protection Agency [EPA] National Institutes of Environmental Health Sciences [NIEHS] National Toxicology Program [NTP] U.S. Food and Drug Administration [FDA] Tox21 Assay Overview: Cytochrome P450 (CYP) enzymes are membrane-bound hemeproteins that play a key role in metabolism of drugs and xenobiotics. Evaluation of the effect of chemicals on CYP isozymes is useful to minimize the adverse drug reactions and toxicities in drug development process. Tox21 chemicals were tested for their effect on CYP enzyme activities by using P450-Glo (TM) screening systems (Promega Corporation, Madison, WI). These systems provide a luminescent method containing proluciferin substrates and are converted to luciferin products by CYP isozymes. The luciferin products formed are detected with a luciferin detection reagent, and the amount of light produced is proportional to CYP activity. P450-Glo (TM) CYP2D6 screening system (Catalog. No. V9890) was used to detect the compounds that interfere in CYP2D6 activity.
Sequence of Cytochrome P450 2D6 (Homo sapiens) (P10635 whole entry, looked up): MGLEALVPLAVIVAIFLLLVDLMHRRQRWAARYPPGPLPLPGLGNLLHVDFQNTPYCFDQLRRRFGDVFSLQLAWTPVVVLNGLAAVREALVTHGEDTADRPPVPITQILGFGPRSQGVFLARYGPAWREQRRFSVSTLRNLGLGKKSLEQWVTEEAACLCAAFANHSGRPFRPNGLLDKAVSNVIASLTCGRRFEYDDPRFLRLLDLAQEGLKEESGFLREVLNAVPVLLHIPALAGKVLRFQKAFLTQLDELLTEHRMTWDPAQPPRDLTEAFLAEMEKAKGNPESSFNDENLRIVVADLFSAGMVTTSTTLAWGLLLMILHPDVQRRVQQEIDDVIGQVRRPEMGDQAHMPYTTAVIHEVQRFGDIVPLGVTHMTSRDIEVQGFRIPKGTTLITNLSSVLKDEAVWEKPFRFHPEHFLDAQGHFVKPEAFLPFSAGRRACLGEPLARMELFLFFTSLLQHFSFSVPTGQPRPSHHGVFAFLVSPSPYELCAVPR
Tox21 Assay Protocol Summary: Two ul of enzyme-substrate mix was dispensed into medium binding white/solid 1536-well plates (Greiner Bio-One North America Inc., Monroe, NC) using a BioRaptr Flying Reagent Dispenser (FRD, Beckman Coulter, Brea, CA). […] The assay plates were incubated at room temperature for 10 min. Then 2 ul of NADPH regeneration solution was added to each well of the assay plates using an FRD and incubated at room temperature for 1 h. The reaction was stopped by adding 4 ul of detection reagent using an FRD and after 20 min incubation at room temperature the luminescence signal was measured using a ViewLux plate reader (Perkin Elmer, Shelton, CT). Data were expressed as relative luminescence units.
`Nc1ccc([N+](=O)[O-])cc1`: the Potency was 50.2 µM (active).
On the same count and under the same terms, next, `CN1CSC(=S)N(C)C1`: “inactive”.
On to `Cc1ccc2nc3sc(=O)sc3nc2c1`, for which the activity change, negative = inhibition was 1.42% [at 23.6 µM].
With `COc1ccc(C(c2ccc(OC)cc2)C(Cl)(Cl)Cl)cc1`, the Potency was 44.5 µM (active).
On the same count and under the same terms, the same measure for `Clc1ccccc1-c1ccccc1Cl`: “inactive”.
The same measure, in the same setting: next, `Cc1cc(C(C)(C)c2ccc(O)c(C)c2)ccc1O`: 30.2 µM (active); `CC1COC(Cn2cncn2)(c2ccc(Oc3ccc(Cl)cc3)cc2Cl)O1` (stereo not drawn): 39.9 µM (active); `ClC1=C(Cl)[C@]2(Cl)[C@@H]3[C@@H](Cl)[C@H]4O[C@H]4[C@@H]3C1(Cl)C2(Cl)Cl`: “inactive”.
On the same count and under the same terms, next, `O=C1C(I)=CC(=C(c2cc(I)c(O)c(I)c2)c2ccccc2C(=O)O)C=C1I`: “inactive”; `CNC(=O)Oc1cc(C)c(SC)c(C)c1`: “inactive”.
Take `OCC(c1ccc(Cl)cc1)c1ccc(Cl)cc1`: the Potency result was “inactive”.
Same read-out and setting: next, `COc1cc(OC)c(OC)cc1C=O`: 19.4 µM (active); `O=C(Nc1ccccc1-c1ccc(Cl)cc1)c1cccnc1Cl`: 30.4 µM (active).
Same read-out and setting: the same measure for `CCN(CC)C(=O)Cl`: “inactive”; for `ClC(Cl)=C(c1ccc(Cl)cc1)c1ccccc1Cl`: “inactive”; for `N#Cc1cc([N+](=O)[O-])ccc1N`: “inactive”.
The same measure, in the same setting: the same measure for `CO/C=C(/C(=O)OC)c1ccccc1Oc1cc(Oc2ccccc2C#N)ncn1`: 43.1 µM (active); for `O=[N+]([O-])c1c(Cl)c(Cl)cc(Cl)c1Cl`: 35.6 µM (active).
